Data published in PubChem BioAssay AID463082 (The Scripps Research Institute Molecular Screening Center, 2010).
In all, about 330,000 compounds went through this assay and about 4,900 (1.5%) were called active.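 Rule for the calls: active = inhibition above the mean inhibition across the screen plus 3 SD (cut at about 25% in these data); inactive = the rest.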 What follows is part of a selection rich in actives, with near analogues and random picks from the rest.

Target: Platelet-activating factor acetylhydrolase (Homo sapiens) (UniProt Q13093)
Assay: pPAFAH enzyme inhibitors, primary screen, biochemical, fluorescence polarization, human (AID 463082);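 note: inhibitors block binding of the rhodamine activity-based probe so polarization drops; 0% = enzyme with DMSO and 100% = wells lacking pPAFAH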
Conditions: recombinant pPAFAH, FP-rhodamine probe fluorescence polarization; at 3.39 µM; hits give high values

Platelet-activating factor acetylhydrolase (Homo sapiens), sequence (Q13093 whole entry, looked up): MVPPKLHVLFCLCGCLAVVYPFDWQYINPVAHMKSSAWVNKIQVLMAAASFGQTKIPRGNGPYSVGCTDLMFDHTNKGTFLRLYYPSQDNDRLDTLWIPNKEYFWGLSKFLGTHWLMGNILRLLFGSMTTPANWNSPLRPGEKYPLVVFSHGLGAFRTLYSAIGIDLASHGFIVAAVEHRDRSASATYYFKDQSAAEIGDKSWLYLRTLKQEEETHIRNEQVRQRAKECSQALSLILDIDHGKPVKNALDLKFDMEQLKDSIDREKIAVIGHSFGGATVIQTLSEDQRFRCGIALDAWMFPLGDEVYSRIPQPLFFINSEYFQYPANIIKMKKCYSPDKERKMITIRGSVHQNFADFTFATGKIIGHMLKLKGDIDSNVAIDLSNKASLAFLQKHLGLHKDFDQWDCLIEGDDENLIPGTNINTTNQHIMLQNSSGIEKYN

| Compound | inhibition |
| --- | --- |
| O=C(O)c1ccc(N/N=C/c2cn(-c3ccccc3)nc2-c2cccs2)cc1 | 34% (active) |
| CN(CC(=O)N1CCN(c2ccccc2)CC1)S(=O)(=O)c1cccs1 | -1.58% (inactive) |
| Cn1c(SCC(=O)Nc2ccc(N3CCOCC3)cc2)nnc1C(F)(F)F | -4.91% (inactive) |
| CCCc1cc(=O)[nH]c(SCC(=O)c2c(N)n(CC(C)C)c(=O)n(C)c2=O)n1 | 0.06% (inactive) |
| COCC(C)NC(=O)c1ccc(Cl)c(Cl)c1 (centres undefined) | 4.84% (inactive) |
| C=CCn1cnc2scc(-c3ccccc3)c2c1=O | 0.46% (inactive) |
| O=C(N/N=C/c1cccnc1)c1ccc(NC(=O)c2ccc(F)cc2)cc1 | -2.91% (inactive) |
| Cc1ccc(S(=O)(=O)N2CCCCC2)cc1NC(=O)[C@@H]1CCCN1C(=O)c1cccs1 | 4.96% (inactive) |
| CC(C)C(O)C1CCN(Cc2nc(Cc3ccccc3Cl)no2)CC1 (centres undefined) | 1.22% (inactive) |
| CCCCC1=CC2=CC(=O)C(C)(OC(=O)CC)C(=O)C2=CN1CCCOC(C)C (centres undefined) | -0.51% (inactive) |
| CCOCCCNC(=O)C(=O)NCCCOCC | 7.96% (inactive) |
| O=C(Nc1ccccc1)c1ccc2nsnc2c1 | -5.05% (inactive) |
| CC(C)CNC(=O)C(=O)Nc1ccc(N(C)C)cc1 | -8.71% (inactive) |
| COc1ccc(CN2CC(C(=O)NCCN3CCN(c4ccccc4F)CC3)CC2=O)cc1 (centres undefined) | -3.16% (inactive) |
| COCC1CCCN(Cc2nc(-c3ccc4c(c3)OCO4)no2)C1 (centres undefined) | 0.91% (inactive) |
| CCOC(=O)NNc1cc(C(F)(F)F)ccn1 | 3.11% (inactive) |
| Cc1ccc2c(c1)nnc1nnc(SCC(=O)O)n12 | 2.74% (inactive) |
| COc1cccc(CNC(C)C(=O)Nc2ccc(S(=O)(=O)N3CCCC3)cc2)c1 (centres undefined) | -5.3% (inactive) |
| CCc1cccc(C)c1NS(=O)(=O)c1c(C)nc2sccn2c1=O | 1.67% (inactive) |
| COc1ccc(C(=O)NC(=S)Nc2ccccc2N2CCN(S(C)(=O)=O)CC2)cc1OC | 51.7% (active) |
| CC(C)NS(=O)(=O)c1ccc(OCC(=O)NC2CCCCCC2)cc1 | 6.56% (inactive) |
| CCOC(=O)C(CCOc1cccc(CC)c1)C(=O)OCC | 5.98% (inactive) |
| CCCCCCCCCCCCCCCC(=O)OC/C=C(C)/C=C/C=C(C)/C=C/C1=C(C)CCCC1(C)C | 25.7% (active) |

| Compound | inhibition |
| --- | --- |
| CCCn1c(N)c(C(=O)CSc2nnc(-c3cccnc3)n2-c2ccc(C)cc2C)c(=O)[nH]c1=O | 4.8% (inactive) |
| CC1CCCCC1NC(=O)COC(=O)Cc1ccc(Cl)cc1 (centres undefined) | 35.3% (active) |
| Cc1nn(C(C)CC(=O)O)c(C)c1C (centres undefined) | 1.08% (inactive) |
| c1ccc(CSc2nnc(-c3ccco3)c(-c3ccco3)n2)cc1 | 62% (active) |
| Cc1ccc(CSc2nsc(C)c2C#N)cc1 | 8.61% (inactive) |
| Cc1ccc(S(=O)(=O)NCC(=O)NNC(=O)c2ccc(Br)cc2)cc1C | -3.03% (inactive) |
| CCc1cccc(C)c1NC(=O)COC(=O)CNC(=O)c1cccs1 | -1.56% (inactive) |
| COCCOC(=O)c1sc(=S)n(CCOC)c1N | 27.2% (active) |
| Cc1cc(C)cc(OCC(=O)OCC(=O)NC2CCCC2)c1 | 21.4% (inactive) |
| O=C(COC(=O)c1c(Cl)cccc1Cl)Nc1cccc(S(=O)(=O)NC2=NCCCCC2)c1 | 0.66% (inactive) |
| O=C(N/N=C/c1cc2c(cc1Br)OCO2)C1COc2ccccc2O1 (centres undefined) | 8.36% (inactive) |
| N#CC1=C(N)C(C#N)(C#N)[C@H](c2ccsc2)[C@H]2COCC=C12 | 3.03% (inactive) |
| Cc1cc(/C=C(/C#N)C(=O)Nc2ccc(Cl)cc2)c(C)n1-c1cccnc1 | 0.95% (inactive) |
| O=C(Oc1cccc(C(=S)N2CCOCC2)c1)c1cccc(Cl)c1 | 7.68% (inactive) |
| COC(=O)c1cc(S(=O)(=O)Nc2ccc(C)c(F)c2)c[nH]1 | 37.4% (active) |
| C#CCOCCOCCOCCNc1nc(N2CCN(C(=O)C(Cc3ccc(O)cc3)n3cc(C(N)CC(C)C)nn3)CC2)nc(N2CCN(C(=O)C(Cc3ccc(O)cc3)n3cc(C(N)C(C)CC)nn3)CC2)n1 (centres undefined) | 0.55% (inactive) |
| N#CC1(NC(=O)COC(=O)Cc2n[nH]c(=O)c3ccccc23)CCCCC1 | 0.43% (inactive) |
| COc1ccc(CC(=O)Nc2nc(-c3ccc(F)c(F)c3)cs2)cc1OC | -1.93% (inactive) |
| COc1cc(C(=O)Nc2oc(-c3ccccc3)c(-c3ccccc3)c2C#N)cc(OC)c1OC | 4.29% (inactive) |
| O=C1C=C(c2cccc(Cl)c2O)C[C@@H](c2ccc(F)cc2)C1 | 4.07% (inactive) |
| COc1ccc(OC)c(Nc2nc(-c3ccc(O)c(O)c3)cs2)c1 | 49.9% (active) |
| COc1cc(-c2noc(C3CCCN(S(=O)(=O)c4cccc(Cl)c4)C3)n2)cc(OC)c1OC (centres undefined) | 1.19% (inactive) |
| CSc1ccc(C(=O)C2CCCN(C(=O)c3ccc(C)nc3)C2)cc1 (centres undefined) | 5.05% (inactive) |

| Compound | inhibition |
| --- | --- |
| COc1ccccc1OCCNC(=O)C(CCSC)NC(=O)COc1ccccc1 (centres undefined) | 1.04% (inactive) |
| O=C(CSc1ncnc2c1oc1ccccc12)NC1CCCC1 | -0.51% (inactive) |
| Cc1ccc(S(=O)Cc2ccc(C(=O)N3CCN(C4CCCCC4)CC3)o2)cc1 (centres undefined) | 4.39% (inactive) |
| CCOC(=O)CNC(=O)/C(=C\c1ccc(F)cc1)NC(=O)c1ccccc1 | -2.32% (inactive) |
| CC(C)(C)NC(=O)C(c1ccc(Cl)cc1)N(CCO)C(=O)c1snc(C(N)=O)c1N (centres undefined) | -1.41% (inactive) |
| O=C(COC(=O)Cc1ccc(F)cc1)Nc1cc(S(=O)(=O)N2CCOCC2)ccc1N1CCCC1 | 31% (active) |
| O=C(c1n[nH]c2c1CCC2)N1CCCC(Nc2cccc(F)c2)C1 (centres undefined) | -0.4% (inactive) |
| CSc1ccc(/C=C/C(=O)NC23CC4CC(CC(C4)C2)C3)cc1 | -0.12% (inactive) |
| N/C(=N\S(=O)(=O)c1ccc(Cl)cc1)N1CCOCC1 | 7.38% (inactive) |
| CCOc1ccc(N2CC(C(=O)NCCN3C(=O)S/C(=C\c4cccnc4)C3=O)CC2=O)cc1 (centres undefined) | 8.89% (inactive) |
| CC1=CC=CC2=N/C(=N\S(=O)(=O)c3ccc(F)cc3F)c3ccccc3CN12 | 1.76% (inactive) |
| Cc1cccc(C)c1NC(=O)CNC(=O)C1CCCC1 | -3.74% (inactive) |
| CN(C)S(=O)(=O)c1ccc(N2CCCC2)c(C(=O)NCc2ccccc2)c1 | 27.1% (active) |
| O=C(CN1C(=O)NC2(CCCCC2)C1=O)N1CCN(C(=O)c2cccs2)CC1 | 2.46% (inactive) |
| COc1ccccc1C(=O)Nc1ccnn1C1CCN(C(=O)C(C)(C)C)CC1 | -0.55% (inactive) |
| O=C(O)c1cccc(NC(=S)N/N=C/c2c[nH]c3ccccc23)c1 | 26.4% (active) |
| CCCCCCSc1ccc([C@@H]2[C@H]3C(=O)N(CC)C(=O)[C@H]3[C@]3(C(=O)OC)CCCCN23)cc1 | 6.84% (inactive) |
| COc1ccc(C)cc1NC(=O)CSc1nnc(CC(=O)Nc2ccccc2F)n1C | 4.03% (inactive) |
| CC(C)Nc1ccc(-n2nc3ccccc3[n+]2[O-])cc1 | -0.33% (inactive) |
| COc1ccc2c(-c3ccccc3)cc(SCC(=O)N(C)C3CCS(=O)(=O)C3)nc2c1 (centres undefined) | 34% (active) |
| CCOc1ccc(NS(=O)(=O)c2ccc(C(=O)NCC(c3ccccc3OC)N3CCCC3)cc2)cc1 (centres undefined) | 51.8% (active) |
| Cc1ccc(N2NC(=O)/C(=C/C=C/c3ccco3)C2=O)cc1C | 21.3% (inactive) |
| NC(=O)NC(=O)CSc1nc2cc([N+](=O)[O-])ccc2n1-c1cccc(C(F)(F)F)c1 | 18.1% (inactive) |

| Compound | inhibition |
| --- | --- |
| NNC(=O)c1oc2nc(-c3ccccc3)cc(-c3ccco3)c2c1N | 37.4% (active) |
| Nc1scc(-c2ccncc2)c1Cl | 5.7% (inactive) |
| Cc1ccc2nc(-c3ccc(SCC(=O)Nc4cc(C)on4)nc3)[nH]c2c1 | -7.51% (inactive) |
| CCc1ccc(CN(C)C(=O)CCc2nnc(-c3ccc(-c4ccccc4)cc3)o2)nc1 | 61.6% (active) |
| COC(=O)CN1C(=O)[C@H]2[C@@H](/C=C/c3ccccc3)N3C(=O)CN(Cc4ccccc4)C(=O)[C@@]3(Cc3ccccc3)[C@H]2C1=O | 3.66% (inactive) |
| CN(C)C(=O)c1nc2ccc(Cl)cn2c1CNCc1cccc(OC(F)(F)F)c1 | 27.7% (active) |
| C=CCNC(=O)COC(=O)c1ccccc1C(=O)N(C)C1CCCCC1 | -0.67% (inactive) |
| C=CCN1C=C2C(=O)C(C)(OC(=O)CCc3ccccc3)C(=O)C=C2C=C1c1ccc(C#N)cc1 (centres undefined) | 12.6% (inactive) |
| CC(=O)N1CCN(C(=O)c2cc(-c3ccc(Cl)s3)nc3ccccc23)CC1 | 3.56% (inactive) |
| CCOc1ccccc1NS(=O)(=O)c1c[nH]c(C(=O)OC)c1 | -0.19% (inactive) |
| Cc1nc(NC(=O)c2cccc(Cl)c2)sc1-c1csc(Nc2cccc(Cl)c2)n1 | 11.3% (inactive) |
| O=[N+]([O-])c1ncc(Br)cc1Nc1ccccc1 | 0.58% (inactive) |
| CONc1nc2nonc2nc1NOC | 4.61% (inactive) |
| O=C1CSc2ccc(C(=O)NCc3ccccn3)cc2N1 | 0.84% (inactive) |
| C/C=C/C(=O)OCc1csc(CC(=O)Nc2ccccc2C)n1 | -0.07% (inactive) |
| Cc1nn(CC(=O)Nc2ccc3c(c2)OCO3)c(C)c1[N+](=O)[O-] | -3.11% (inactive) |
| COc1ccccc1C(=O)NCC(=O)NCCSc1ccc(Br)cc1 | 28.6% (active) |
| COc1ccc(/C=C/C(=O)c2ccc(NS(=O)(=O)c3ccc(C)cc3)cc2)cc1O | 23.6% (inactive) |
| CCCCn1c(N)c(N(CC(C)C)C(=O)c2cnc(C)cn2)c(=O)[nH]c1=O | 7.57% (inactive) |
| Cc1csc(SCC(=O)Nc2sccc2C#N)n1 | 11.3% (inactive) |
